Screening results as filed in PubChem.
Only some compounds are listed: those with a hit (about 3.4% of all), similar ones and a draw of the others.
ANO1 activ: mouse TMEM16A channel activation, primary screen | HEK293 TMEM16A/YFP-H148Q/I152L, iodide quench fluorescence; active compounds read low | B-score at 10 µM | 0.3% of 340,000 active | AID 623877;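 active = fluorescence-ratio B-score plate-corrected deviation score at least 3 library SD below zero, with starting fluorescence score within 5 deviations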;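 also: channel opened by trigger with iodide after compound preincubation; score built on the fluorescence ratio of max minus min over baseline; more negative score means more quench and so TMEM16A activation or potentiation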
MEKK2 WT-MEK5: raises or lowers MEK5 binding to wildtype human MEKK2 PB1 domain; bead flow cytometry, Alexa488-MEK5 binding to MEKK2 WT; actives lie on both sides; Q9Y2U5; 1.1% of 290,000 active; binding response (% of control), % at 10 µM; AID 1531; in the data active = binding response below about 67% or above about 130%
MEKK2 mut-MEK5: signal of MEK5 binding to mutant human MEKK2 PB1 domain. 0.35% of 290,000 active. bead flow cytometry, Alexa488-MEK5 binding to MEKK2 mutant. percent response, % at 10 µM; in the data active = percent response above about 24%, passing the limit was not always enough
MEKK3 PB1 HTS: MEKK3-MEK5 PB1 interaction, increase or decrease | Q99759 | bead-based flow cytometry, Alexa488-MEK5 binding to MEKK3; actives lie on both sides; 0 = blocked by unlabeled MEK5, 100 = vehicle | binding response (% of control), % at 10 µM | 1.4% of 290,000 active;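 active = binding response more than 3 SD above or below the average of its plate-row segment, actives on both sides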;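 also: Alexa488 bead fluorescence after subtracting the streptavidin-only scavenger bead signal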
ANO1 block: blocks the mouse calcium-activated chloride channel TMEM16A | Q8BHY3 | HEK293 TMEM16A/YFP iodide influx fluorescence, ionomycin | normalized B-score (activity score, 25-100; higher = stronger inhibition) at 10 µM | 1.2% of 310,000 active | AID 588511;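 active = ratio plate-corrected score three or more library SD toward inhibition, starting fluorescence score within five deviations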;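 also: score derived from kinetic fluorescence span divided by baseline fluorescence per well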
NTR1 ag: agonists of human neurotensin receptor NTR1. NTR1-U2OS beta-arrestin-GFP spot imaging, agonist mode. P30989. activation, % at 20 µM. AID 493036. 0.17% of 330,000 active;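 active = activation at or above 40% of the spot to cytoplasm intensity ratio, with at least 20 cells analyzed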
MEKK2wt confirm: raises or lowers MEK5 binding to wildtype human MEKK2, retest | shares compounds with MEKK3 PB1 HTS | bead flow cytometry, Alexa488-MEK5 binding to MEKK2 WT; actives lie on both sides | binding response (% of control), % at 10 µM | 2.4% of 5,900 active | AID 1892; in the data active = binding response below about 16% or above about 210%; inactive = in between
MEKK2mut confirm: signal of MEK5 binding to mutant human MEKK2, retest | 2% of 5,900 active | percent response, % at 10 µM | bead flow cytometry, Alexa488-MEK5 binding to MEKK2 mutant | shares compounds with MEKK3 PB1 HTS; in the data active = percent response mostly above about 71%, no sharp cut-off; inactive = mostly below about 38%;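 also: higher means compound restores mutant binding toward wildtype level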
MEKK3-MEK5 inh: confirmation of inhibitors of MEK5 binding to human MEKK3 | shares compounds with MEKK3 PB1 HTS | bead flow cytometry, Alexa488-MEK5 binding to MEKK3; active compounds read low | binding response (% of control), % at 10 µM | 1.8% of 5,900 active;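 active = binding response below 72% of control, or above a set upper limit, though filed actives all read lower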;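 also: lower values mean stronger disruption of MEK5 binding to MEKK3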
Of the large screens only hits and unclear results are named; the others gave an inactive call (follow-up assays come after a bar, where shown); [ ] = remark or other dose.

O=C(CN1CCN(C(=O)C2CCCO2)CC1)Nc1cc(Cl)ccc1Cl (centres undefined)	none
Cc1ccc(S(=O)(=O)NC(=O)Nc2nnc(C)s2)cc1	MEKK2 WT-MEK5 0.0[inhibitor], MEKK3 PB1 HTS 0.0[inhibitor] | MEKK2wt confirm inactive | MEKK2mut confirm inactive | MEKK3-MEK5 inh inactive
CCOc1ccc2nc(NCCCNS(=O)(=O)c3ccc(C)cc3)c(C#N)cc2c1	MEKK3 PB1 HTS 130 | MEKK2wt confirm inactive | MEKK2mut confirm inactive | MEKK3-MEK5 inh inactive
c1cc(-c2cccs2)nc(-c2cccs2)c1	none
CCOc1ccc(-c2cnc(NCc3cccc4ccccc34)n2CCOC)cc1	MEKK2 WT-MEK5 192, ANO1 block 100 | MEKK2wt confirm inactive | MEKK2mut confirm inactive | MEKK3-MEK5 inh inactive
CCOC(=O)CCCNC(=O)COC(=O)CCC(=O)c1ccc(F)cc1	MEKK2 WT-MEK5 2.0[inhibitor], MEKK3 PB1 HTS 2.0[inhibitor] | MEKK2wt confirm inactive | MEKK2mut confirm inactive | MEKK3-MEK5 inh inactive
COc1cc(CC(=O)N(c2ccccc2)c2nc(C)cs2)cc(OC)c1OC	none
COc1ccc(NC(=O)NCCCN2CCN(c3cc(C)ccc3C)CC2)cc1	MEKK2 WT-MEK5 135, MEKK2 mut-MEK5 25 | MEKK2wt confirm inactive | MEKK2mut confirm inactive | MEKK3-MEK5 inh inactive
O=C(COC(=O)CCC(=O)c1ccc(F)cc1)NCc1ccco1	MEKK3 PB1 HTS 74[inhibitor] | MEKK2wt confirm inactive | MEKK2mut confirm inactive | MEKK3-MEK5 inh inactive
COc1ccc(-c2oc3ncnc(NCCCN4CCOCC4)c3c2-c2ccc(OC)cc2)cc1	MEKK2 WT-MEK5 138.0 | MEKK2wt confirm inactive | MEKK2mut confirm inactive | MEKK3-MEK5 inh inactive
CC/C(=C\c1oc2cc3ccccc3cc2[n+]1CC)Nc1ccccc1	MEKK2 WT-MEK5 389, MEKK2 mut-MEK5 464, MEKK3 PB1 HTS 135 | MEKK2wt confirm inactive | MEKK2mut confirm -88[inhibitor] | MEKK3-MEK5 inh inactive
Cc1cc(-c2nn(-c3ccccc3F)cc2CN2CCC(O)CC2)c(C)s1	none
CC1CCCC/C1=N\NC(=S)Nc1cccnc1 (centres undefined)	MEKK2 WT-MEK5 6.0[inhibitor], MEKK3 PB1 HTS 4.0[inhibitor] | MEKK2wt confirm inactive | MEKK2mut confirm inactive | MEKK3-MEK5 inh inactive
COC(=O)C(CC(C)C)NC(=O)c1cccs1 (centres undefined)	MEKK3 PB1 HTS 129.0 | MEKK2wt confirm inactive | MEKK2mut confirm inactive | MEKK3-MEK5 inh inactive
CN1/C(=C\C=C2/C(=O)Oc3ccccc3C2=O)C(C)(C)c2ccccc21	MEKK3 PB1 HTS 50.0[inhibitor] (no result: ANO1 activ, NTR1 ag) | MEKK2wt confirm inactive | MEKK2mut confirm inactive | MEKK3-MEK5 inh inactive
COC(=O)CCC(=O)OC1(C)C(=O)C=C2C=C(C3CC3)N(CCc3c[nH]c4ccccc34)C=C2C1=O (centres undefined)	MEKK2 WT-MEK5 0.0[inhibitor], MEKK3 PB1 HTS 0.0[inhibitor] | MEKK2wt confirm inactive | MEKK2mut confirm inactive | MEKK3-MEK5 inh inactive
CCn1cc(C(=O)OCC(=O)c2cc(C)n(-c3ccc(OC(F)F)cc3)c2C)c(=O)c2ccc(C)nc21	none
Cc1nc2ccccn2c(=O)c1CCN1CCC(C(=O)c2ccc(F)cc2)CC1	none
O=C(C[n+]1ccc2ccccc2c1)c1cccc2ccccc12	none
CCN(Cc1ccccc1)C(=O)COC(=O)c1cc(S(=O)(=O)Nc2ccccc2OC)ccc1O	none (no result: MEKK2 WT-MEK5, MEKK2 mut-MEK5, MEKK3 PB1 HTS, ANO1 block)
COc1ccc2[nH]c3c(C)c4ccncc4c(C)c3c2c1	MEKK2 WT-MEK5 177, MEKK2 mut-MEK5 53 | MEKK2wt confirm 243 | MEKK2mut confirm 88 | MEKK3-MEK5 inh inactive
COc1cccc(NC(=O)N2CCN(c3cccc(C)c3C)CC2)c1	MEKK2 WT-MEK5 0.0[inhibitor], MEKK3 PB1 HTS 0.0[inhibitor] | MEKK2wt confirm inactive | MEKK2mut confirm inactive | MEKK3-MEK5 inh inactive
CC(OC(=O)c1ccc2c(c1)OCCO2)C(=O)c1ccccc1 (centres undefined)	none (no result: MEKK2 WT-MEK5, MEKK2 mut-MEK5, MEKK3 PB1 HTS)
CCCNC(=O)C1CCN(S(=O)(=O)c2c(C)noc2/C=C\c2ccc(OC)cc2)CC1	none
O=C(Cn1cnc([N+](=O)[O-])n1)N/N=C/c1ccccc1O	none
